The other results are listed elsewhere or left out.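 Rule for the calls: active = fluorescence response below 15%; inactive = the rest.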
Experiment: yeast superoxide dye artefact check – S. cerevisiae BY4741, flow cytometry, artefact control for yeast caloric restriction mimetic project (AID 435000);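 note: percent of the mean fluorescence averaged over all compound wells on the plate; lower means stronger quenching of DHE signal or ROS scavenging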
Settings: S. cerevisiae BY4741, DHE fluorescence, at 10 µM, active compounds read low

Fluorescence response, inactive:
Cc1ccccc1NC(=O)NCC1CCN(Cc2cccc(Cl)c2)CC1 101%, O=C(CSc1ccc(-c2ccc(-n3cccn3)cc2)nn1)Nc1ccc([N+](=O)[O-])cc1 88.8%, Cc1cc(=O)n2[nH]c(-c3cccc(Cl)c3)cc2n1 92.6%, Cc1ccc(NC(=O)Cn2nc(C)c3ccccc3c2=O)c(C)c1 110%, O=C(O)c1ccc(F)c(S(=O)(=O)Nc2ccccc2)c1 90.9%, Cc1ccc(-c2nc(CS(=O)CC(=O)N3CCN(c4ncccn4)CC3)c(C)o2)cc1 (stereo unspecified) 95.7%

— PubChem BioAssay AID435000 (NMMLSC, 2010)
